A short description of experiment [1]: qHTS assay to identify small molecule agonists of the hypoxia (HIF-1) signaling pathway - cell viability counter screen (AID 1224844; calls by dose curve; note: nearly all actives have a fitted effect of over 50% in size). In outline:
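Same wells as the HIF-1 reporter screen; ME-180 cells carrying HRE-bla, 17 hr treatment at 37C; CellTiter-Glo luminescence read after 30 min at room temperature.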

Experiment [2] in a line: qHTS assay to identify small molecule agonists of H2AX (AID 1224845; active = well fitted activation curve with a large enough effect in the signal ratio in the repeat runs, not every such curve was filed as active; the % refers to the signal ratio). An outline of the steps:
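Wild-type CHO-K1 cells plated overnight, then exposed 3 hr at 37C to compounds at 15 concentrations (0.76% DMSO). Lysed, then HTRF anti-pH2AX(S139)-cryptate/anti-H2AX-d2 detection after 24 hr at room temperature; emissions 665 and 620 nm.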
(In qHTS, concentration-response curves come from the screen itself.)

Experiment [3] in a line: qHTS assay to identify small molecule agonists of H2AX - cell viability counter screen (AID 1224847; calls by dose curve; note: top concentration of the series differs between compounds; nearly all actives have a fitted effect of over 30% in size). An outline of the steps:
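Quantitative HTS viability measurement: CHO-K1 wild-type cells in serum (10% FBS) medium, short 3 hr drug exposure at 37C with 0.76% DMSO, CellTiter-Glo luminescent detection.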

Experiment [4] can be described thus: qHTS assay to identify small molecule antagonists of the estrogen related receptor (ERR) signaling pathway from Tox21 library (AID 1224848). Note: nearly all actives have a fitted effect of over 50% in size. Note: potency is the fitted concentration of half-maximal effect. An outline of the steps: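 First, 2,000 ERR cells per well were plated and held 6 h at 37 C/5% CO2. Next, compounds in DMSO were pinned in and left 18 h at 37 C. Finally, ONE-Glo was added and luminescence read after 30 min at room temperature.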

Experiment [5] can be described thus: qHTS assay to identify small molecule agonists of the estrogen related receptor (ERR) signaling pathway from Tox21 library (AID 1224849; calls by dose curve; note: nearly all actives have a fitted effect of over 15% in size). The conditions noted are these: ERR reporter cell line, ONE-Glo luciferase, 18 h. An outline of the steps: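 Reporter cells (ERR, NTP source) treated with Tox21 10K compounds 18 h, 37 C. Readout: ONE-Glo luminescence, 30 min RT.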

Experiment [6] can be described thus: qHTS RealTime-Glo MT Cell Viability Assay in HepG2 cells - 24 hour (AID 1224867). Note: nearly all actives have a fitted effect of over 50% in size. In outline:
(§1)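 Viability was tracked continuously by NanoLuc luminescence from prosubstrate reduced by living HepG2 cells, at successive time points over 40 h of compound exposure. Cells with reagent were preincubated 5 h at 37 °C before compound addition.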

Experiment [7] is described as follows: qHTS RealTime-Glo MT Cell Viability Assay in HEK293 cells - 32 hour (AID 1224868). Note: top concentration of the series differs between compounds; nearly all actives have a fitted effect of over 50% in size. In outline: (§2)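 Viability tracked continuously by luminescence as live cells reduce a prosubstrate for NanoLuc; HEK293 cells preincubated 5 h, compound-treated at 37 C, and read at 0, 8, 16, 24, 32 and 40 h.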
A short description of experiment [8]: A CellTox Green Cytotoxicity Assay to monitor cytotoxicity in HEK293 cells - 0 hour (AID 1224869). Note: nearly all actives have a fitted effect of over 50% in size. In outline:
(§3)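 Homogeneous no-lysis format: HEK293 cell suspension mixed with CellTox Green reagent, seeded, incubated 5 h at 37 C/5% CO2, then dosed by pintool with compound in DMSO.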

Experiment [9] in a line: qHTS RealTime-Glo MT Cell Viability Assay in HepG2 cells - 40 hour (AID 1224870). Note: nearly all actives have a fitted effect of over 50% in size. An outline of the steps:
(§4)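 HepG2 cells mixed with RealTime-Glo MT reagents (NanoLuc plus cell-permeant prosubstrate) were seeded at 600 cells/well, incubated 5 h at 37 C/5% CO2, then pinned with compounds in DMSO; nonlytic luminescence tracked viability during 40 h treatment.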

Experiment [10] in a line: A CellTox Green Cytotoxicity Assay to monitor cytotoxicity in HEK293 cells - 40 hour (AID 1224871). Note: nearly all actives have a fitted effect of over 45% in size. An outline of the steps: as §3
A short description of experiment [11]: qHTS RealTime-Glo MT Cell Viability Assay in HEK293 cells - 16 hour (AID 1224872). In outline: as §2
Experiment [12] in a line: qHTS RealTime-Glo MT Cell Viability Assay in HepG2 cells - 8 hour (AID 1224873). Note: nearly all actives have a fitted effect of over 55% in size. An outline of the steps: as §4
Experiment [13] can be described thus: qHTS RealTime-Glo MT Cell Viability Assay in HEK293 cells - 40 hour (AID 1224874). Note: nearly all actives have a fitted effect of over 50% in size. The conditions noted are these: RealTime-Glo luminescence; max response: stronger effect = lower value. In outline:
(§5)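 Measured as luminescence from the same continuously cultured HEK293 wells at successive time points (0, 8, 16, 24, 32, 40 h) after compound addition. Reagent present from seeding; dosing at 5 h; incubation 37 C.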

Experiment [14] is described as follows: A CellTox Green Cytotoxicity Assay to monitor cytotoxicity in HEK293 cells - 24 hour (AID 1224875). Note: nearly all actives have a fitted effect of over 45% in size. An outline of the steps:
as §3

The nature of experiment [15]: A CellTox Green Cytotoxicity Assay to monitor cytotoxicity in HepG2 cells - 16 hour (AID 1224876). Note: nearly all actives have a fitted effect of over 45% in size. In outline: (§6)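 Fluorescent DNA-binding dye, 600 HepG2 cells/well, 5 h preincubation then compound in DMSO; same plates read at 0–40 h, 37 C.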
The nature of experiment [16]: qHTS RealTime-Glo MT Cell Viability Assay in HepG2 cells - 32 hour (AID 1224877). Note: nearly all actives have a fitted effect of over 55% in size. In outline: as §1
The nature of experiment [17]: A CellTox Green Cytotoxicity Assay to monitor cytotoxicity in HepG2 cells - 24 hour (AID 1224878). Note: nearly all actives have a fitted effect of over 45% in size. An outline of the steps: as §6
Experiment [18] in a line: A CellTox Green Cytotoxicity Assay to monitor cytotoxicity in HepG2 cells - 40 hour (AID 1224879). Note: nearly all actives have a fitted effect of over 40% in size. In outline:
as §6

The nature of experiment [19]: qHTS RealTime-Glo MT Cell Viability Assay in HEK293 cells - 0 hour (AID 1224880). An outline of the steps:
as §5

Experiment [20] in a line: qHTS assay to identify small molecule agonists of the hypoxia (HIF-1) signaling pathway (AID 1224846; active = well fitted activation curve with a large enough effect in the signal ratio in the repeat runs, not every such curve was filed as active; the % refers to the signal ratio). In outline:
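In ME-180 cells bearing an HRE-bla construct, 17 h treatment with DMSO-dissolved compounds at 37C was followed by CCF4-AM loading to quantify reporter induction.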

Unmarked numbers belong to inactive results. Results filed as inconclusive are left out. Activity calls are given as the source filed them. Unless noted, calls come from the whole dose curve; as a rule, active = well fitted curve in the direction sought with a large enough effect in the repeat runs; inconclusive = weak or mixed curves; inactive = no such curve, though single readings can be large; an effect the other way counts as inactive or inconclusive.
% is set by controls: 0 for no effect and ±100 for the full control effect.

Consider `O=[N+]([O-])O[C@H]1CO[C@H]2[C@@H]1OC[C@H]2O[N+](=O)[O-]`, for which the Potency result in [1], in experiment [2], in experiment [3], in experiment [4], in [6] and in experiment [7] was “inactive” throughout. Further, the Potency result in experiment [8], in [9], in experiment [10], in experiment [11], in [12] and in [14] was “inactive” throughout. In addition, the Potency entry in [15], in experiment [16], in experiment [17] and in experiment [18] was “inactive” in each case. Besides, the activity change, positive = activation in experiment [5] (at 42.5 µM (top of the series)) was 4.43%. Moreover, the max response in experiment [13] is 6.05%. Moreover, in [19], the compound was called inactive.

On to `Cc1cnc(C2=NC(C)(C(C)C)C(=O)N2)c(C(=O)O)c1` (stereo not given), for which the Potency entry in experiment [1], in experiment [2], in [3], in experiment [6], in [7] and in experiment [9] was “inactive” in each case. In addition, the Potency result in experiment [10], in [11], in [14], in [15], in experiment [16] and in experiment [17] was “inactive” in each case. For the same compound, the Potency entry in experiment [18] is “inactive”. The compound was called inactive in [20] and in experiment [19]. Also, the max response in [13] is 12.6%.

Turning to `OCCSSCCO`, the Potency entry in experiment [1], in experiment [2], in experiment [3], in experiment [6], in experiment [7] and in experiment [9] was “inactive” throughout. Besides, the Potency result in experiment [10], in experiment [11], in [12], in experiment [14], in [17] and in experiment [18] was “inactive” throughout. The result in experiment [20] and in experiment [19] was inactive. The max response in [13] was 3.99%.

In the case of `COC1=CC(=O)O[C@@H](/C=C/c2ccc3c(c2)OCO3)C1`, the Potency result in experiment [1], in [2], in experiment [3], in [6], in experiment [7] and in experiment [8] was “inactive” throughout. For the same compound, the Potency entry in [9], in experiment [10], in experiment [11], in [12], in experiment [14] and in experiment [17] was “inactive” in each case. The Potency result in experiment [18] is “inactive”. Further, in experiment [4], the Potency was 20.8 µM (active). The activity change, positive = activation in [5] (at 92.4 µM (top of the series)) was -47.8%. For the same compound, in experiment [19], the compound was classed as inactive.

Take `CCSCc1ccccc1OC(=O)NC`: the Potency result in experiment [1], in experiment [2], in experiment [6], in [7], in [8] and in [9] was “inactive” throughout. Also, the Potency result in experiment [10], in experiment [11], in experiment [12], in experiment [14], in [16] and in [17] was “inactive” each time. The Potency result in experiment [18] is “inactive”. Further, the result in experiment [20] and in [19] was inactive. The max response in experiment [13] is -1.43%.

On to `C[C@]12CC[C@H]3[C@@H](CCC4=CC(=O)CC[C@@H]43)[C@@H]1CC[C@@H]2OC(=O)CCc1ccccc1`, for which the Potency result in experiment [1], in experiment [2], in [4], in experiment [6], in experiment [7] and in experiment [9] was “inactive” throughout. In addition, the Potency result in experiment [11], in [12], in experiment [14], in experiment [15], in experiment [16] and in [17] was “inactive” each time. Besides, the Potency result in [18] is “inactive”. The result in experiment [20] and in [19] was inactive. In addition, the activity change, positive = activation in experiment [5] (at 42.5 µM (top of the series)) is 10.2%. For the same compound, the max response in [13] is 0.945%.

As for `CCc1ccccc1N`, the Potency result in [1], in experiment [2], in experiment [3], in experiment [6], in [8] and in experiment [9] was “inactive” in each case. For the same compound, the Potency entry in [10], in [11], in experiment [12], in experiment [14], in experiment [15] and in [16] was “inactive” in each case. Further, the Potency entry in experiment [17] and in [18] was “inactive” each time. Moreover, the call in experiment [20] and in [19] was inactive. In addition, the max response in experiment [13] is 1.07%.

Consider `Cc1nnc(-c2ccccc2)c(=O)n1N`, for which the Potency entry in [1], in experiment [2], in experiment [3], in experiment [6], in experiment [7] and in experiment [8] was “inactive” throughout. Also, the Potency result in experiment [9], in [10], in experiment [11], in [12], in experiment [14] and in experiment [15] was “inactive” each time. In addition, the Potency entry in experiment [16], in experiment [17] and in [18] was “inactive” each time. Further, the max response in experiment [13] is -13.2%. The compound was called inactive in experiment [19].

Regarding `CC(C)c1ccc(OP(=O)(Oc2ccc(C(C)C)cc2)Oc2ccc(C(C)C)cc2)cc1`, the Potency result in experiment [1], in [2], in [3], in experiment [6], in experiment [8] and in [9] was “inactive” each time. For the same compound, the Potency entry in [10], in [11], in [12], in experiment [14], in experiment [15] and in [16] was “inactive” in each case. Also, the Potency entry in experiment [17] and in [18] was “inactive” throughout. Moreover, the call in experiment [20] and in experiment [19] was inactive. For the same compound, the max response in experiment [13] is -29.6%.
